Laboratory results: PubChem BioAssay (NCATS)
Results filed as inconclusive are left out. Activity calls are given as the source filed them. Calls come from the whole dose curve; as a rule, active = well fitted curve in the direction sought with a large enough effect; inconclusive = small, poorly fitted or top-dose-only effect, or another doubt; inactive = no such curve, though single readings can be large; an effect the other way counts as inactive or inconclusive. Where a SMILES comes first, the peptide text is derived from it.

Assays:
MCC-13 = assay: qHTS assay to identify novel small-molecules to repurpose for Merkel cell carcinoma treatment (AID 1296009); details: MCC and control cell lines, CellTiter-Glo viability, 72 h; series mostly up to 46 µM; note: nearly all actives have a fitted effect of over 60% in size
Summary of the method: (§1)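 Cells were treated for 72 hr at 37 degree celsius with compounds in 8- or 11-point dose response. Viability was read by CellTiter-Glo luminescence, normalized to no-cell (cytotoxicity) and DMSO controls.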

MCC-26 = assay: as above; details: MCC and control cell lines, CellTiter-Glo viability, 72 h; series mostly up to 46 µM
Summary of the method: as §1

MKL-1 = assay: as above; details: MCC and control cell lines, CellTiter-Glo viability, 72 h; series mostly up to 46 µM
Summary of the method: as §1

MKL-2 = assay: as above; details: MCC and control cell lines, CellTiter-Glo viability, 72 h; series mostly up to 46 µM
Summary of the method: as §1

UISO = assay: as above; details: MCC and control cell lines, CellTiter-Glo viability, 72 h; series mostly up to 46 µM
Summary of the method: as §1

WaGa = assay: as above; details: MCC and control cell lines, CellTiter-Glo viability, 72 h; series mostly up to 46 µM
Summary of the method: as §1

C33A = assay: Primary qHTS to identify gynecologic anti-cancer compounds using libraries of approved drugs and bioactive compounds (AID 1345084); details: Gynecologic cancer cell panel viability, ATPlite luminescence, 48 h; series mostly up to 57.5 µM; note: nearly all actives have a fitted effect of over 55% in size
Summary of the method: (§2)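 In this quantitative HTS, cell killing is estimated from loss of ATP-dependent luciferase light. Cells see five compound concentrations over a 48 h exposure.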

CAOV3 = assay: as above; details: Gynecologic cancer cell panel viability, ATPlite luminescence, 48 h; series mostly up to 57.5 µM
Summary of the method: as §2

CASKI = assay: as above; details: Gynecologic cancer cell panel viability, ATPlite luminescence, 48 h; series mostly up to 57.5 µM
Summary of the method: as §2

Es-2 = assay: as above; details: Gynecologic cancer cell panel viability, ATPlite luminescence, 48 h; series mostly up to 57.5 µM
Summary of the method: as §2

HeLa = assay: as above; details: Gynecologic cancer cell panel viability, ATPlite luminescence, 48 h; series mostly up to 57.5 µM
Summary of the method: as §2

Hek293T = assay: as above; details: Gynecologic cancer cell panel viability, ATPlite luminescence, 48 h, control line for the selectivity index; series mostly up to 57.5 µM
Summary of the method: as §2

OV90 = assay: as above; details: Gynecologic cancer cell panel viability, ATPlite luminescence, 48 h; series mostly up to 57.5 µM
Summary of the method: as §2

PA-1 = assay: as above; details: Gynecologic cancer cell panel viability, ATPlite luminescence, 48 h; series mostly up to 57.5 µM
Summary of the method: as §2

Tov-21-G = assay: as above; details: Gynecologic cancer cell panel viability, ATPlite luminescence, 48 h; series mostly up to 57.5 µM
Summary of the method: as §2

JEG-3 = assay: as above; details: Gynecologic cancer cell panel viability, ATPlite luminescence, 48 h; series mostly up to 57.5 µM
Summary of the method: as §2

SKOV3 = assay: as above; details: Gynecologic cancer cell panel viability, ATPlite luminescence, 48 h; series mostly up to 57.5 µM
Summary of the method: as §2

Measured: Potency

CN1C(=O)c2ccccc2C1=O
not listed: JEG-3 | SKOV3
inactive: all other assays above

Brc1ccccc1-c1ccccc1
not listed: CAOV3
inactive: all other assays above

CC(=O)N[C@@H](CO)C(=O)N[C@@H](CC(=O)O)C(=O)N[C@@H](CCCCN)C(=O)N1CCC[C@H]1C(=O)O (Ac-SDKP-OH)
not listed: CAOV3
inactive: all other assays above

CCCCNc1ccc(C(=O)OCCN(CC)CC)cc1
not listed: CASKI | SKOV3
inactive: all other assays above

COC(=O)c1c(Cl)c(Cl)c(C(=O)OC)c(Cl)c1Cl
not listed: CAOV3 | SKOV3
inactive: all other assays above

NCC(=O)O
not listed: CAOV3 | Tov-21-G
inactive: all other assays above

CNC[C@H](O)[C@@H](O)[C@H](O)[C@H](O)CO
not listed: Hek293T
inactive: all other assays above

NC(=O)NS(=O)(=O)c1ccc(Cl)cc1
not listed: SKOV3
inactive: all other assays above

CN1[C@@H]2CC[C@H]1CC(NC(=O)n1c(=O)[nH]c3ccccc31)C2 (stereo not given in full)
not listed: CAOV3 | OV90
inactive: all other assays above

C[C@@H]1C[C@H]2[C@@H]3CCC4=CC(=O)C=C[C@]4(C)[C@@]3(F)[C@@H](O)C[C@]2(C)[C@@]1(O)C(=O)COC(=O)c1ccncc1
inactive: all assays above

COc1ccc(OC(=O)N(CC(=O)O)Cc2ccc(OCCc3nc(-c4ccccc4)oc3C)cc2)cc1
not listed: CAOV3
inactive: all other assays above

CCCCCN(CCCOC)C(=O)C(CCC(=O)O)NC(=O)c1ccc(Cl)c(Cl)c1 (stereo not given)
not listed: CAOV3
inactive: all other assays above

CC(C)(C)C(O)/C=C/c1ccc2c(c1)OCO2 (stereo not given)
inactive: all assays above
